# Measured values published in PubChem BioAssay AID1347419 (Sanford-Burnham Center for Chemical Genomics, 2020).
# The campaign covered roughly 99,000 compounds. About 820 (0.83%) were called active. What follows is part of a selection rich in actives, with near analogues and random picks from the rest. Values without a mark were called inactive.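 Rule for the calls: active = Z-score of -3 or lower, scaled per plate to the spread of control and sample wells; inactive = z-score above -3.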
# Target: Protein-tyrosine kinase 2-beta (Homo sapiens) (UniProt Q14289)
# Sequence (Q14289 whole entry, looked up): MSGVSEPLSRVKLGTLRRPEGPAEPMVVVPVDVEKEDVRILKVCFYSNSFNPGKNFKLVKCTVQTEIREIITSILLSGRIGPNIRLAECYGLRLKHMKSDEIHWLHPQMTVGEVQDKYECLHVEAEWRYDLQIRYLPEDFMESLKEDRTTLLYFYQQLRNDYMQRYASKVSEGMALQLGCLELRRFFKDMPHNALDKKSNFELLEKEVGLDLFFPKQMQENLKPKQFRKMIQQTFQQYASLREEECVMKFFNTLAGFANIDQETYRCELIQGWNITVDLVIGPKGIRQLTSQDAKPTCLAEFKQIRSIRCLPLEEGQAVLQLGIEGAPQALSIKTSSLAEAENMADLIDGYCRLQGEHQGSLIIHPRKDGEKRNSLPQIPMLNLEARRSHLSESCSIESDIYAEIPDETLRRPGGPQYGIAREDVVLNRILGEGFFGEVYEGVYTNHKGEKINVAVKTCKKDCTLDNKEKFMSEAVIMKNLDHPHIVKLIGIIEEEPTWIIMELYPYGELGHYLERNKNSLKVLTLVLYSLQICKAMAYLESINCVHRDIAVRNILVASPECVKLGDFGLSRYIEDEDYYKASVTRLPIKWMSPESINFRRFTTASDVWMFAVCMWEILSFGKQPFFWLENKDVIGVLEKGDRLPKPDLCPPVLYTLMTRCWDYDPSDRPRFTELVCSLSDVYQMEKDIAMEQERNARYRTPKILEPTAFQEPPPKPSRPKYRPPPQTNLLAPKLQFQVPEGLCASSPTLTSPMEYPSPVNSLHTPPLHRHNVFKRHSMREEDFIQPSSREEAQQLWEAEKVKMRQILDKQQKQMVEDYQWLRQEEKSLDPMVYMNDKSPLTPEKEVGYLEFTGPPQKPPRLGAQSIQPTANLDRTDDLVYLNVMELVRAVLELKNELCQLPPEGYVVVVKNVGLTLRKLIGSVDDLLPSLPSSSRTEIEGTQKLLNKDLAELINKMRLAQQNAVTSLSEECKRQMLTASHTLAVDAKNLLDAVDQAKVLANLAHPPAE
# Experiment: Pyk2 FERM oligomerization blockers – Q293 cells, FERM NanoBiT luminescence, HTS, primary screen (AID 1347419);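 note: the deposit names both 25 µM and 10 µM; negative z-score means lost luminescence so less FERM oligomerization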
# Parameters: dose or concentration left out as unconfirmed
# Conditions: hits give low values
row,Structure (SMILES),z-score
1,N#Cc1c(N)nc2c3c(sc(=N)c2c1N)NC(=O)CC3c1ccccc1Cl (stereo unspecified),-3.47 (active)
2,Cc1nn(-c2ccccc2)c(C)c1C(=O)OCC(=O)NC(=O)NC1CCCCC1,-3.49 (active)
3,O=C(Nc1ccccc1N1CCN(C(=O)c2ccccc2)CC1)c1ccc2c(c1)OCO2,-3.44 (active)
4,C=CCOC(=O)C1=C(C)NC(C)=C(C(=O)OCC=C)C1c1cccs1,-3.93 (active)
5,CC(C)(C)NC(=O)c1cccc(NC(=O)Cc2ccc(Br)cc2)c1,-0.17
6,CC(C)OCCCNc1ncnc2c1[nH]c1ccc(F)cc12,-1.09
7,CNC(=O)c1ccsc1NC(=O)c1ccc(S(=O)(=O)N2CCOCC2)cc1,-1
8,COc1cc(C(=O)Nc2oc(-c3ccccc3)c(-c3ccccc3)c2C#N)cc(OC)c1OC,-3.42 (active)
9,O=C(/C=C/c1ccccc1)c1ccoc1,2.22
10,CCn1c(SCC(=O)Nc2ccc(C)cc2)nc2nc3c(cc2c1=O)CCCC3,-2.19
11,C=CCn1c(SCC(=O)NCc2ccccc2)nnc1-c1cc(Br)ccc1O,-0.9
12,COc1ccccc1Oc1ccc(N/C=C2/CCCC2=O)cc1,0.42
13,CCOc1ccc(NC(=O)c2ccccc2NS(C)(=O)=O)cc1,-0.27
14,O=C(N/N=C/c1cccc([N+](=O)[O-])c1)C1CC(=O)N(c2ccc(Br)cc2)C1 (stereo unspecified),0.31
15,CCC(C)(C)n1nnnc1C(c1cccs1)N1CCN(Cc2ccccc2)CC1 (stereo unspecified),0.51
16,CC(C)(C)C1CCC(=NNC(=O)c2cc(-c3ccccc3)n[nH]2)CC1 (stereo unspecified),0.56
17,COc1cccc2c1CCC(NC(C)=O)C2=O (stereo unspecified),0.78
18,Cc1nn(Cc2ccccc2)c2c1C(c1ccccc1)C(C#N)=C(N)O2 (stereo unspecified),-3.32 (active)
19,Cc1ccc2c(CC(=O)NCc3cccs3)coc2c1,-0.4
20,COC(=O)c1ccc(NC(=O)c2ccccc2NS(=O)(=O)c2ccccc2)cc1,-3.71 (active)
21,CC(C)(C)C1C/C(=C/c2ccco2)C(=O)/C(=C/c2ccco2)C1 (stereo unspecified),0.6
22,CC(=O)Nn1cc2c(=O)n(C)c(=O)n(C)c2c1,1.08
23,Cc1ccc(Nc2nnc(SCC(=O)c3cc4ccccc4o3)s2)cc1C,-0.02
24,COC(=O)c1ccc(C(=O)OC)c(NC(=S)N2CCN(c3cc(Cl)ccc3C)CC2)c1,0.27

row,Structure (SMILES),z-score
1,COCCCNC(=O)CNC(=S)N(Cc1cc(OC)c(OC)c(OC)c1)C1CCCC1,0.81
2,CCCCCCc1cc2cc(-c3nnc(-c4ccccc4)o3)c(=O)oc2cc1O,-3.06 (active)
3,CCSc1nc(-c2ccc(OC)cc2)cc(-c2ccc(OC)cc2)c1C#N,-1.07
4,CN1CCN(c2ccc(NC(=O)COc3ccc(Cl)cc3Cl)cc2)CC1,-0.4
5,Cc1cccc(-n2c(SCC(N)=O)nc3c(c2=O)C2(CCCCC2)Cc2ccccc2-3)c1,1.27
6,COc1ccc(Br)cc1CN(C)CC(=O)Nc1cc([N+](=O)[O-])ccc1OC,-1.86
7,CCCC(=O)N1c2ccccc2NC2=C(C(=O)CCC2)C1c1ccc(F)cc1 (stereo unspecified),-0.82
8,CS(=O)(=O)N(Cc1ccccc1)c1ccc(C(=O)NN=C2CCCCCC2)cc1,-0.45
9,CCCOc1ccc(Cn2ccnc2)cc1[N+](=O)[O-],1.5
10,COCCn1nnnc1C(c1ccccc1Cl)N1CCN(c2ccccc2OC)CC1 (stereo unspecified),0.11
11,CCCc1[nH]nc2c1C(c1c(C)nn(-c3ccccc3)c1Cl)C(C#N)=C(N)O2 (stereo unspecified),0.22
12,Cc1nc(-c2ccccc2)sc1C(=O)/C=C/c1ccccc1,-0.6
13,C=CCn1c(CSc2nc3ccccc3s2)nnc1SCC(=O)NCc1ccco1,0.84
14,COc1ccc(-c2nn(-c3ccccc3)cc2C(=O)Nc2nc(CC(C)=O)ns2)cc1,-3.37 (active)
15,CCOc1ccc(NC(=S)NC(=O)/C=C/c2ccc(OC)cc2)c([N+](=O)[O-])c1,0.72
16,Cc1nonc1C(=O)N/N=C/c1ccc(O)cc1,0.67
17,COc1ccc(CC(=O)Nc2cc(S(=O)(=O)N3CCCCC3)ccc2N2CCN(C)CC2)cc1,0.23
18,CCCn1nc(NS(=O)(=O)c2ccccc2)c2cc3cc(C)ccc3nc21,-0.3
19,CN(C)CCCNC(=S)NCc1ccc(Cl)cc1,0.46
20,CCc1ccc(Oc2coc3cc(OC(=O)c4cc5ccccc5oc4=O)ccc3c2=O)cc1,-2.06
21,Cc1[nH]c(=O)c(C(=O)/C=C/c2ccccc2)c2c1CCCC2,-3.31 (active)
22,COC(=O)N/N=C/c1cn(CCCOc2ccc(C)cc2)c2ccccc12,-1.26
23,O=C(CSC(=S)N1CCOCC1)c1ccccc1,0.14
24,Cc1ccc(N(Cc2ccc(C(=O)Nc3ccccc3C(=O)NCc3ccco3)cc2)S(C)(=O)=O)cc1C,-3.96 (active)

row,Structure (SMILES),z-score
1,O=C(CCN1C(=O)c2ccccc2C1=O)Nc1ccncc1,0.81
2,CC(C)=C1C2CCC1C1C(=O)N(NC(=O)c3ccco3)C(=O)C21 (stereo unspecified),1.15
3,Cc1ccc(S(=O)(=O)NNC(=O)Nc2cccc3ccccc23)cc1,-1.37
4,Cc1cc(C)cc(C(=O)NC(=S)Nc2ccc3[nH]c(=O)[nH]c3c2)c1,0.78
5,COC(=O)c1cn(-c2ccccc2)nc1-c1cccnc1,-0.5
6,COC(=O)c1cc(C(=O)CSc2nc(C)cc(C)n2)ccc1O,-0.22
7,CC(C)C(=O)Nc1ccc2c3c(cccc13)CC2,-0.27
8,CCCC(=O)Nc1ccccc1N1CCN(C(=O)c2ccccc2)CC1,-1.16
9,COc1ccc(-c2nn3c(-c4ccccc4)nnc3s2)cc1OC,-1.25
10,COc1cccc(-c2ccc(C#N)c(SCC(=O)NCCc3ccc(Cl)cc3)n2)c1,-0.01
11,Cc1ccc(C(=O)N/C(=C/c2cccnc2)C(=O)O)cc1,0.41
12,CC(=O)Cc1nsc(NC(=O)c2csc3c2CCCC3)n1,-1.89
13,CCCc1nc2ccccc2c(C(=O)OCc2nnc(-c3cc(OC)c(OC)c(OC)c3)o2)c1CC,-3.12 (active)
14,O=C(Nc1ccccc1)c1ccc2c(c1)OCO2,1.34
15,O=C(Nc1ccc(-c2nnc(-c3ccccc3)o2)cc1)c1ccc(Br)o1,0.72
16,CC(=O)Oc1c(C(=O)c2nnc(C)o2)c(=O)n(Cc2ccccc2)c2ccccc12,0.7
17,COc1ccc(CCn2nnnc2C(c2ccccc2)N2CCN(C)CC2)cc1OC (stereo unspecified),0.7
18,Cc1ccc(CNC(=O)COc2ccc3c(c2)CCC3)cc1,1.09
19,Brc1ccc(-c2nnc(-c3ccccc3)o2)o1,-0.77
20,COC(=O)c1ccccc1NC(=O)c1ccccc1NS(C)(=O)=O,0.05
21,Cc1cccc(N2CCN(C(c3ccccc3)c3nnnn3CC3CCCO3)CC2)c1C (stereo unspecified),-3.18 (active)
22,COc1ccc(/C=C/C(=O)Nc2ccc3c(c2)OCCO3)cc1OC,-0.25
23,O=C(COC(=O)c1ccccc1SCC(=O)NC1CCCCC1)NC1CCCCC1,1.77
24,Cc1cc2c(c(=O)n1Cc1ccco1)C(c1ccccc1)C(C#N)=C(N)O2 (stereo unspecified),1.13

row,Structure (SMILES),z-score
1,COC(=O)c1cc(NC(=O)Cc2ccccc2[N+](=O)[O-])ccc1Cl,-0.53
2,CCCN1C2=C(C(=O)CCC2)C(c2ccc(O)c(Br)c2)C2=C1CCCC2=O,-3.69 (active)
3,CCCN1C(=O)C(Cc2nc3ccccc3c(=O)n2-c2ccccc2)c2cc(C)ccc21 (stereo unspecified),0.19
4,COc1cccc(NC(=O)c2nn(C34CC5CC(CC(C5)C3)C4)cc2[N+](=O)[O-])c1,-0.19
5,N#Cc1c(/N=C/N2CCCC2)oc(-c2ccccc2)c1-c1ccccc1,-2.56
6,CCOc1cc(-c2cc(-c3ccc(OC)cc3)nc(N)c2C#N)ccc1O,-3.73 (active)
7,CCn1c(C(C)NC(=O)c2ccc(C)cc2)n[nH]c1=S (stereo unspecified),0.28
8,CN(C)c1cc[n+](Cc2ccccc2)cc1,0.16
9,O=C(NC(=S)NC1CCSC1=O)c1ccccc1F (stereo unspecified),2.45
10,S=C1Nc2cc(Cl)ccc2Sc2ccccc21,-0.5
11,N#CC1=C(N)N(c2ccccc2)C2=C(C(=O)CCC2)C1c1ccccc1 (stereo unspecified),-0.02
12,COc1cc(OC)nc(N/N=C(\c2ccccc2)c2ccncc2)n1,2.22
13,COc1cc(C(=O)Nc2nccs2)cc(OC)c1OC,-2.06
14,Cc1ccc(C(=O)Nc2ccc3c(c2)OCO3)cc1S(=O)(=O)N1CCCCC1,-0.16
15,Cc1cccc(N2CCN(C(c3ccc(N(C)C)cc3)c3nnnn3C(C)(C)C)CC2)c1C (stereo unspecified),0.72
16,CC(C)CN(C(=O)CN1CCN(S(=O)(=O)c2ccccc2)CC1)c1c(N)n(CC(C)C)c(=O)[nH]c1=O,0.05
17,N#CC(C(N)=O)=C1CCC2(CC1)OCCCCO2,0.83
18,CCOc1ccc(C(=O)Nc2cccc(SC)c2)cc1,0.21
19,CCCn1c(C)cc(C(=O)COC(=O)c2c(C)nn(-c3ccccc3)c2C)c1C,1.05
20,CCC(C)(C)n1nnnc1C(c1ccccc1OC)N1CCSCC1 (stereo unspecified),-0.08
21,CC1(c2cccc([N+](=O)[O-])c2)CC(C)(C)N(C(=O)c2ccccc2)c2ccccc21 (stereo unspecified),-0.67
22,CC(C)(C)n1nnnc1C(c1ccc(F)cc1)N1CCN(Cc2ccc3c(c2)OCO3)CC1 (stereo unspecified),-0.6
23,NC(=O)CCC(NS(=O)(=O)c1ccc(Cl)cc1)C(=O)NCc1ccccc1Cl (stereo unspecified),-0.26
24,Cc1ccccc1OCC(=O)Nc1ccc(N2CCN(C(=O)C(C)C)CC2)c(Cl)c1,-3.97 (active)
